KB-V1 cytotox: qHTS assay for MDR1-selective chemotherapeutics: Primary screen using the drug-selected MDR subline cells KB-V1 | Potency, µM (doses to about 46.1 µM), hits mostly cytotoxic | KB-V1 MDR cells viability, CellTiter-Glo, 72 h | 400,000 compounds, 3.4% hits; also: nearly all actives have a fitted effect of over 60% in size
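In this primary screen, KB-V1 cells overexpressing P-gp are incubated with library compounds (lowest to highest concentration) for 72 h at 37 degrees C before a luminescent ATP viability read.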
HT1080-NT tox: qHTS for induction of synthetic lethality in tumor cells producing 2HG: qHTS for the HT-1080-NT fibrosarcoma cell line. HT-1080-NT fibrosarcoma viability, CellTiter-Glo ATP luminescence, 48 h. Potency, µM (doses to about 46.1 µM), usual class: cytotoxic. 360,000 compounds, 1.6% hits;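 also: NT is the 2HG producing partner of a matched IDH1 knockdown line; nearly all actives have a fitted effect of over 55% in size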
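Luminescent CellTiter-Glo readout after 48 hours of compound exposure at 37 degrees C defined viability of HT-1080-NT cells. Activity was normalized to DMSO wells and cell-free media wells; concentration-response curves were fitted and assigned curve classes.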
SW480 rerep: A quantitative high throughput screen for small molecules that induce DNA re-replication in SW480 colon adenocarcinoma cells | SW480 DNA re-replication, Hoechst DNA content imaging, 48 h | Potency, µM (highest dose often 46.1 µM), actives largely listed as activators | 340,000 compounds, 1.8% hits; also: nearly all actives have a fitted effect of over 55% in size
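Readout is total intensity of Hoechst-stained nuclei, excited at 405 nm and collected at 500-530 nm. Compound treatment lasted 48 hr at 37 C in 5% CO2 before staining.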
KB-3-1 cytotox: qHTS assay for MDR1-selective chemotherapeutics: Primary screen using the parental adenocarcinoma cell KB-3-1 | KB-3-1 viability, CellTiter-Glo ATP luminescence, 72 h | Potency, µM (series often up to 46.1 µM), actives largely listed as cytotoxic | 400,000 compounds, 1.4% hits; also: nearly all actives have a fitted effect of over 60% in size
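Parental KB-3-1 viability, qHTS format: 72 h compound exposure, 37 °C; CellTiter-Glo; media-only wells and DMSO plates as controls; concentration-effect fits on corrected data.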
MCF10A rereplic: A quantitative high throughput screen for small molecules that induce DNA re-replication in MCF 10a normal breast cells; MCF 10A DNA re-replication, Hoechst nuclear intensity, 48 h; Potency, µM (doses to about 46.1 µM), usual class: activators; 350,000 compounds, 2.9% hits; also: nearly all actives have a fitted effect of over 50% in size
HT1080 IDH1KD tx: qHTS for induction of synthetic lethality in tumor cells producing 2HG: qHTS for the HT-1080-IDH1KD cell line; 360,000 compounds, 2% hits; AID 686971, 2013; Potency, µM (highest dose often 46.1 µM), most hits filed as cytotoxic; HT-1080 IDH1 knockdown viability, ATP luminescence, 48 h
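In this qHTS, HT-1080 cells depleted of IDH1 are exposed for 48 h at 37 °C to compound titrations. Toxicity is scored from CellTiter-Glo luminescence, with DMSO as full viability and medium alone as none.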
Of the large screens only hits and unclear results are named; the others gave an inactive call. Rows were chosen to be rich in hits. Some 7.9% of all compounds tested hit in one or more screens of this group. Calls follow the shape of the dose curve; as a rule, active = well fitted curve in the direction sought with a large enough effect; inconclusive = small, poorly fitted or top-dose-only effect, or another doubt; inactive = no such curve, though single readings can be large; an effect the other way counts as inactive or inconclusive.

COc1ccc(CN2C[C@@H](CO)O[C@@H](n3cnc4c(N5CCCC5)ncnc43)C2)cc1	none (no result: SW480 rerep, MCF10A rereplic)
CCN1C(=O)C(=O)c2cc(C)ccc21	SW480 rerep inconclusive, KB-3-1 cytotox inconclusive, MCF10A rereplic inconclusive
COc1cc(OC)c(NC(=O)c2cc(C)nc3c2c(C)nn3-c2ccc(C)cc2)cc1Cl	none (no result: HT1080-NT tox, SW480 rerep, MCF10A rereplic, HT1080 IDH1KD tx)
O=C(Cn1ncc2c3ccccc3n(Cc3ccccc3)c2c1=O)N1CCN(c2ccccn2)CC1	none
CCC(=O)N1CCc2cc(Br)cc(S(=O)(=O)CCC(=O)NCCc3ccccc3Cl)c21	none (no result: HT1080-NT tox, SW480 rerep, MCF10A rereplic, HT1080 IDH1KD tx)
Cc1ccc(NC(=O)c2ccc(S(=O)(=O)NCc3ccco3)cc2)nc1	KB-V1 cytotox inconclusive, SW480 rerep 20.6µM, KB-3-1 cytotox 20.6µM, MCF10A rereplic inconclusive, HT1080 IDH1KD tx inconclusive
CCOCCn1c(SCc2ccccc2)nc2c1c(=O)[nH]c(=O)n2C	none
COCCN(CCOC)S(=O)(=O)c1ccc(C(=O)Nc2sc3c(c2C(N)=O)CCCCC3)cc1	KB-V1 cytotox 2.91µM
COc1ccc(NC(=O)c2cccc(OC(F)F)c2)cc1Cl	KB-V1 cytotox 15µM
COc1ccc(C2C(C#N)=C(N)N(c3sc4c(c3C#N)CCCC4)C3=C2C(=O)CC(C)(C)C3)cc1 (configuration not stated)	KB-V1 cytotox 5.8µM
C=CCn1c(SCC(=O)NC)nc2sc3c(c2c1=O)CCC3	KB-V1 cytotox 2.1µM
CC1CCCCN1CCNC(=O)c1ccc2c(=O)n(CCc3ccccc3)c(=O)[nH]c2c1 (configuration not stated)	KB-3-1 cytotox 21µM
N#Cc1cc(N2CCCCC2)c([N+](=O)[O-])cc1C#N	MCF10A rereplic inconclusive
Cc1cc(OC2CCCCC2)nc(-c2ccccc2O)n1	MCF10A rereplic 21µM
Cc1cnc(NC(=O)CSc2ccccc2)s1	none
CCc1ccc(-n2nnc(-c3nc(-c4cccs4)no3)c2N)cc1	none (no result: HT1080-NT tox, SW480 rerep, MCF10A rereplic, HT1080 IDH1KD tx)
Cc1ccc2nc(C(C)(C)C)c(Cc3ccccc3C(F)(F)F)n2c1	HT1080-NT tox inconclusive, HT1080 IDH1KD tx inconclusive (no result: SW480 rerep, MCF10A rereplic)
CC(NC(=O)Nc1cccc([N+](=O)[O-])c1)(C(F)(F)F)C(F)(F)F	KB-V1 cytotox inconclusive, HT1080-NT tox inconclusive, KB-3-1 cytotox 18µM, HT1080 IDH1KD tx 16µM
COc1cc(OC)c(C(=O)NCc2nc(-c3ccccc3)no2)cc1OC	KB-V1 cytotox inconclusive (no result: HT1080-NT tox, SW480 rerep, MCF10A rereplic, HT1080 IDH1KD tx)
Cc1cccc(N2CCN(C(=O)c3ccc(CS(=O)Cc4ccc(Cl)cc4)o3)CC2)c1C (configuration not stated)	MCF10A rereplic inconclusive
COc1ccccc1-n1c(-c2ccccc2)n[nH]c1=S	HT1080-NT tox inconclusive, KB-3-1 cytotox inconclusive, MCF10A rereplic inconclusive, HT1080 IDH1KD tx 2.6µM
COC(=O)c1c(NC(=O)c2ccccc2N(C)S(=O)(=O)c2ccccc2)sc2c1CCCC2	KB-V1 cytotox 6.51µM, HT1080-NT tox inconclusive, SW480 rerep 11.6µM, KB-3-1 cytotox 4.61µM, MCF10A rereplic inconclusive, HT1080 IDH1KD tx inconclusive
c1ccc2c(N3CCOCC3)nc(-c3ccncc3)nc2c1	KB-V1 cytotox 13µM, KB-3-1 cytotox inconclusive
C[C@@H]1CN([C@H](C)CO)C(=O)CCCn2cc(nn2)CO[C@H]1CN(C)C(=O)Nc1ccc(-c2cccs2)cc1	none (no result: SW480 rerep, MCF10A rereplic)
O=C1N/C(=C\c2ccc(O)cc2)C(=O)c2ccccc21	HT1080-NT tox inconclusive, SW480 rerep 12.6µM, KB-3-1 cytotox inconclusive, MCF10A rereplic 3.16µM, HT1080 IDH1KD tx 17.8µM
COc1ccc(NC(=O)CN2C(=O)CC(c3ccc(C)c(C)c3)=Nc3ccccc32)cc1OC	none (no result: HT1080-NT tox, SW480 rerep, MCF10A rereplic, HT1080 IDH1KD tx)
